Bioassay records as filed in PubChem.
In the library only some 2.4% were active in any assay of this set; here they are far more common.
D2 ag-1: activates the human D2 dopamine receptor | P14416 | DiscoveRx PathHunter D2 beta-arrestin, luminescence, 90 min; 100% = 57 uM dopamine signal | activation, % (no concentration beside the values) | 360,000 compounds, 0.084% hits | AID 624465; in the data active means activation above about 40%; inconclusive means between about 15% and that limit
Target sequence (P14416 whole entry, looked up): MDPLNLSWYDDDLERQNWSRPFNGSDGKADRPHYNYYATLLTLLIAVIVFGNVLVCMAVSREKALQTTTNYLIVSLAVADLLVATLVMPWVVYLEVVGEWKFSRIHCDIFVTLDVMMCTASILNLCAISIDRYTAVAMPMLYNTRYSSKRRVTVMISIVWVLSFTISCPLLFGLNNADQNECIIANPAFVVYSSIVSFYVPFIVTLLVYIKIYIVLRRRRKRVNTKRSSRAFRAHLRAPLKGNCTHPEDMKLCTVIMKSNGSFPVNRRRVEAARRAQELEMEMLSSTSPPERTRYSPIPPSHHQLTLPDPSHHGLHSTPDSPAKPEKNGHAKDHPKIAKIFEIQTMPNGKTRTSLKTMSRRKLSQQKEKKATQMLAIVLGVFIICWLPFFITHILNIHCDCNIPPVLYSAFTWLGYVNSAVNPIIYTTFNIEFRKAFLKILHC
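DiscoveRx PathHunter D2 beta-arrestin cells (2,100/well) attached overnight, then compound-stimulated 90 min at 37 C in HBSS/10 mM HEPES/0.1% Tween-20 buffer; beta-galactosidase complementation read by luminescence after 1 h at ambient temperature. Dopamine 57 uM final (EC100) as control.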
D2 PAM-1: human D2 receptor positive allosteric modulation | 360,000 compounds, 0.23% hits | potentiation, % (no concentration beside the values) | DiscoveRx D2 beta-arrestin cells, luminescence, 90 min; 100% = 57 uM dopamine signal; in the data active means potentiation above about 50%; inconclusive means mostly about 30% to 49%
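D2 cells co-treated with compound plus 50 nM dopamine (EC20) for 90 min at 37 deg C to detect potentiation. Beta-arrestin recruitment was read as enzyme-fragment luminescence after 1 h at ambient temperature. Full response was set by 57 uM dopamine.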
D2 antagonist: D2 dopamine receptor (human) antagonism. inhibition, % at 10 µM. 340,000 compounds, 2% hits. P14416. HEK293 TREx D2 cells, calcium flux, dopamine EC80; in the data active means inhibition above about 30%; inactive means below that, where a call was filed
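Tetracycline-induced HEK293 TREx cells expressing D2 receptor forced-coupled to calcium signalling, loaded with no-wash calcium dye. Compounds added and calcium flux read 180 s, then dopamine added at EC80 and read a further 180 s.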
D2 ag-2: agonists of human D2 dopamine receptor | P14416 | HEK293 T-REx D2 cells, calcium flux agonist mode | activation, % at 2 µM | 340,000 compounds, 0.53% hits;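 active means activation over 3 SD above normal in the single-dose calcium agonist read, cut at about 30% in these data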
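In this primary screen, compounds producing a positive calcium signal within 180 s of addition to tetracycline-induced, force-coupled HEK293 Trex D2 cells are flagged; cells are dye-loaded with a no-wash calcium kit beforehand.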
D2 PAM-2: D2 dopamine receptor (human) potentiation | 340,000 compounds, 0.34% hits | P14416 | AID 485347 | HEK293 T-REx D2, calcium flux, EC20 dopamine potentiation | potentiation, % at 10 µM;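 active means potentiation over 3 SD above the plate norm, cut at about 30% in these data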
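Potentiation of an EC20 dopamine calcium response is measured in a force-coupled, tetracycline-inducible Hek293 Trex D2 line. Compound-only kinetic reads over 180 s flag agonists before dopamine addition.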
Each line names hits and unclear results; the compound was inactive in the other large screens; ! = not confirmed by another sample.

O=C(NCCNc1ccc([N+](=O)[O-])cc1)c1ccccc1Br	D2 PAM-2 34
O=C(NCc1ccccc1)c1cc(C2COCCN2C(=O)OCCF)on1 (configuration not stated)	none (no result: D2 antagonist, D2 ag-2, D2 PAM-2)
COc1ccc(NC(=O)C2CCCN2C(=O)NC2CCCCC2)cc1 (configuration not stated)	none
Oc1ccc(C2CNCCc3c2cc(O)c(O)c3Cl)cc1 (configuration not stated)	D2 ag-1 inconclusive, D2 PAM-1 58.3!
CN(CCNC(=O)c1cn(C)c2ccc(S(=O)(=O)N(C)C)cc2c1=O)CCc1ccccc1	D2 antagonist 45.2
CCOc1ccc(NC(=O)c2c(NC(=O)c3cccs3)sc3c2CCC(C(C)(C)C)C3)cc1 (configuration not stated)	none (no result: D2 ag-1, D2 PAM-1, D2 antagonist)
COc1cc(C(=O)NC2CCN(Cc3ccccc3)CC2)cc(Cl)c1OC	D2 antagonist 89
CCOc1ccc(C(=O)CCC(=O)NNC(=O)CCN2CCN(c3ccccc3)CC2)cc1	none (no result: D2 antagonist, D2 ag-2, D2 PAM-2)
Cc1ccc(NC(=O)c2ccco2)c(OCc2cc(=O)n3cc(C)sc3n2)c1	none (no result: D2 ag-1, D2 PAM-1, D2 antagonist)
CC1CN(c2ncnc3c2cnn3-c2ccc(Cl)cc2)CC(C)O1 (configuration not stated)	D2 antagonist 31.2
CCOC(=O)c1c(NC(=O)CC)sc2c1CCN(Cc1ccccc1)C2	none
CC(OCCN1CCCC1)(c1ccc(F)cc1)c1ccc(F)cc1	D2 antagonist 73.2
COc1cccc(N2CCN(Cc3cccnc3)CC2)c1	none
COc1ccc(/C=N/NC(=O)c2sccc2OCc2ccc(F)cc2)cc1OC	D2 antagonist 37
CC(=O)c1cccc(NS(=O)(=O)c2ccc(N/C=C\C(=O)c3ccc(C)cc3)cc2)c1	D2 PAM-1 64.4
COc1ccc(-n2ccc(=O)c(C(=O)O)n2)c(OC)c1	none
COc1ccc(CN2CCN(c3ccc(F)cc3)CC2)c(OC)c1OC	D2 antagonist 33
COC(=O)CCNCCSc1nnc(-c2ccco2)n1Cc1ccccc1	D2 antagonist 33
COC(=O)c1ccccc1NC(=O)c1cc2ccccc2o1	none
CC(C)(C)NC(=O)NC(=O)CN1CCc2ccccc21	none
c1ccn2c(SCc3ccc4c(c3)OCCO4)nnc2c1	none
O=C(CSc1nnc2scc(-c3ccccc3)n12)c1ccc2c(c1)OCCO2	D2 antagonist 31
COc1ccccc1N1CCN(Cc2ccc(OC)c(OC)c2OC)CC1	D2 antagonist 80.8
OCCC1CN(Cc2ccc(F)cc2)CCN1CCc1ccccc1 (configuration not stated)	D2 antagonist 43
Cc1ccsc1/C=N/N=C/c1sccc1C	none
CCOc1ccc(S(=O)(=O)N2CC(=O)Nc3ccccc32)cc1C#N	none
CCCNCC(O)COc1ccccc1C(=O)CCc1ccccc1 (configuration not stated)	D2 antagonist 35 (no result: D2 ag-1, D2 PAM-1, D2 ag-2, D2 PAM-2)
COc1ccc(F)cc1C(=O)C1CCCN(Cc2ccc(Oc3ncccn3)cc2)C1 (configuration not stated)	D2 antagonist 48.9
Cc1cccc(-c2nc(CS(=O)CC(=O)NCc3cccs3)c(C)o2)c1 (configuration not stated)	D2 antagonist 39.1
CCC(C)NC(=O)c1cnn2c(C)c3c(nc12)CCCC3 (configuration not stated)	D2 PAM-2 33
COc1ccc(-c2ccc3c(c2)O[C@@H](CN(C)C(=O)c2ccccc2F)[C@@H](C)CN([C@@H](C)CO)S3(=O)=O)cc1	none (no result: D2 PAM-1, D2 antagonist, D2 ag-2, D2 PAM-2)
CCc1ccccc1NC(=O)[C@@H](c1ccccc1)N1Cc2ccccc2C1=O	none (no result: D2 ag-1, D2 PAM-1, D2 antagonist)
COc1cc(N)c(Cl)cc1C(=O)OCC(=O)N1CCCC1	D2 antagonist 32
O=C(Nc1ccc(F)cc1)c1ccc2ncsc2c1	none
CC1(C2CC2)NC(=O)N(CC(=O)NCc2ccc(Cl)cc2Cl)C1=O (configuration not stated)	D2 antagonist 40
O=C(C1CCN(S(=O)(=O)c2ccc(Cl)cc2)CC1)N1CCC1	none
COc1ccc(CC(=O)Nc2ccc3nc(SC)sc3c2)cc1OC	D2 ag-2 33
O=C(Cn1nc(CNc2ccc(Cl)cc2)[n+]2c1CCCCC2)c1ccccc1	none
O=C(O)c1ccc2c(c1)NC(=O)C(N1CCCC1)S2 (configuration not stated)	none
COC(=O)c1ccc(C(=O)NC(=S)Nc2nc3c(s2)CCCC3)cc1	none (no result: D2 antagonist, D2 ag-2, D2 PAM-2)
CC(=O)c1cccc(NC(=O)c2ccc3ccccc3c2)c1	D2 antagonist 31
CC1CCCN(CCCNC(=O)c2ccc3c(c2)N(Cc2ccc(F)cc2)C(=O)c2ccccc2S3=O)C1 (configuration not stated)	D2 antagonist 74
CC(C)Oc1ccc(CNC(=O)c2cccc(NC(=O)N3CCSc4ncccc43)c2)cc1	none (no result: D2 ag-1, D2 PAM-1, D2 antagonist)
CO/N=C/NC(=O)NOCc1ccc(Cl)cc1Cl	none
COc1cc(NC(=O)CNc2cccc(S(=O)(=O)N3CCOCC3)c2)cc(OC)c1	none
O=C(O)CCS(=O)(=O)c1cccc2cccnc12	D2 antagonist 31
Cc1cc(C)cc(N=c2c([N+](=O)[O-])nn(-c3ccc4c(c3)OCCO4)n2O)c1	none
O=[N+]([O-])c1cccc(CN2CCC(Cc3ccccc3)CC2)c1	none
O=C(CN1CCC(n2nnc3cc(F)ccc32)CC1)NNC(=O)c1ccccc1	none
Nc1c(OS(=O)(=O)c2ccccc2)cccc1OS(=O)(=O)c1ccccc1	none (no result: D2 antagonist, D2 ag-2, D2 PAM-2)
O=C(Cc1ccc(Cl)cc1)NNC(=S)NC(=O)c1cccnc1	D2 antagonist 40
CCOC(=O)c1nnc2c(-c3ccc(F)cc3)c(C)nn2c1N	none (no result: D2 ag-1, D2 PAM-1, D2 antagonist)
CCc1nc2c(OCc3ccc(C(F)(F)F)cc3)cccn2c1N(C)C(=O)C(C)C	none (no result: D2 antagonist, D2 ag-2, D2 PAM-2)
CCC(Sc1nc2cc(OC)c(OC)cc2c(=O)n1CCc1ccc(Cl)cc1)C(=O)NCCOC (configuration not stated)	none (no result: D2 ag-1, D2 PAM-1, D2 antagonist)
O=C(C=Cc1cccs1)c1ccccc1	none (no result: D2 antagonist, D2 ag-2, D2 PAM-2)
C=C(C)Cn1c(SCC(=O)O)nnc1-c1ccc(C(C)(C)C)cc1	D2 antagonist 30
CC(C)CC(=O)N1CCC(N2CCN(c3ccccc3)CC2)CC1	D2 ag-1 inconclusive, D2 PAM-1 inconclusive
Nc1cc([N+](=O)[O-])ccc1Nc1ccccc1	none
Cc1ccsc1C(=O)C1CCCN(Cc2cc(F)ccc2-n2cccn2)C1 (configuration not stated)	D2 antagonist 34
CCNC(=O)C1CCCN(c2nn3cc(-c4ccc(C)cc4)nc3s2)C1 (configuration not stated)	none (no result: D2 ag-1, D2 PAM-1, D2 antagonist)
CN1C(C(=O)NCc2cccc(C(F)(F)F)c2)CC2Cn3c(nc4cc5ccccc5cc43)C21 (configuration not stated)	D2 antagonist 43
COc1ccc2[nH]c3c(c2c1)CCn1c-3nc2sc(C(=O)Nc3ccccc3)c(C)c2c1=O	D2 antagonist 39 (no result: D2 ag-1, D2 PAM-1)
COc1cccc(-n2c(SCC(=O)Nc3ccc4c(c3)OCO4)nc3c([nH]c4ccccc43)c2=O)c1	none (no result: D2 ag-1, D2 PAM-1, D2 antagonist, D2 ag-2)
O=C1/C(=C/c2ccc(N3CCCC3)cc2)NC(=S)N1C1CC1	D2 ag-2 48
O=S1(=O)NC(=NCc2ccccc2)c2ccccc21	D2 antagonist 30
